Some test systems named below: SR leukemia; RPMI-8226 leukemia; OVCAR-8 ovarian; OVCAR-5 ovarian; OVCAR-4 ovarian; SK-OV-3 ovarian; IGROV1 ovarian; OVCAR-3 ovarian; HS 578T breast; NCI/ADR-RES ovarian; T-47D breast; BT-549 breast; MDA-MB-435 melanoma; SW-620 colon; MCF7 breast; HCT-116 colon; HCC-2998 colon; KM12 colon.
Common to all, as to assay: NCI-60 one-dose screen, 48 h (100 = growth as untreated, 0 = no growth, -100 = all killed)
Common to all, as to conditions: 10 µM unless noted

Each structure is given as a SMILES string. About 83,000 compounds went through this panel and 20% of them were active in at least one assay; those are over-represented in the sample as a whole.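 Each cell line was grown in a 96-well plate and treated with one concentration of compound for 48 hours. Values below 10 were considered active.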 Unmarked numbers belong to inactive results. Activity calls are given as the source filed them.

These results are taken from PubChem BioAssay (NCI).

On to `CC/C=C\C[C@H]1C/C=C2/C(=O)C(Cl)=C[C@@H]2C/C=C\CCCC(=O)O1`, for which the growth is -2.48% (active) in the assay on SR leukemia; -14.1% (active) with RPMI-8226 leukemia; 3.57% (active) with OVCAR-8 ovarian; -25% (active) in the assay on OVCAR-5 ovarian; -37.8% (active) with OVCAR-4 ovarian; -6.42% (active) with SK-OV-3 ovarian. In addition, the growth with IGROV1 ovarian is -41.7% (active); with OVCAR-3 ovarian, -96.1% (active); in the assay on HS 578T breast it was 17.6%; in the assay with NCI/ADR-RES ovarian, 6.27% (active); in the assay with T-47D breast, -16.1% (active); with BT-549 breast, -75% (active). The growth in the assay with MDA-MB-435 melanoma was -74.8% (active); with SW-620 colon, -74.8% (active); with MCF7 breast, -40.4% (active); with HCT-116 colon, -81% (active); with HCC-2998 colon it was -80.2% (active); in the assay on KM12 colon, -74.3% (active).
With `O=C(CCl)NCCNc1nccc(Nc2ccc(S(=O)(=O)Nc3ccccn3)cc2)n1`, the growth was 19.4% in the assay with SR leukemia; 14.8% in the assay on RPMI-8226 leukemia; 32.7% in the assay on OVCAR-8 ovarian; 15.7% in the assay with OVCAR-5 ovarian; 29.4% in the assay on OVCAR-4 ovarian; 61.9% in the assay with SK-OV-3 ovarian. For the same molecule, the growth with IGROV1 ovarian was 8.94% (active); in the assay with OVCAR-3 ovarian, -6.7% (active); in the assay with HS 578T breast, 73.1%; in the assay with NCI/ADR-RES ovarian, 46.5%; with T-47D breast, 9.1% (active); in the assay with BT-549 breast it was -5.35% (active). In addition, the growth in the assay with MDA-MB-435 melanoma was 7.62% (active); in the assay with SW-620 colon, 8.07% (active); in the assay on MCF7 breast it was 11%; with HCT-116 colon, -44.6% (active); with HCC-2998 colon, 99.7%; with KM12 colon it was 34%.
In the case of `CC1CCN(C(=O)CSc2nc3sc4c(c3c(=O)[nH]2)CCCC4)CC1`, the growth is 85.5% in the assay on SR leukemia; 82.4% with RPMI-8226 leukemia; 102% in the assay with OVCAR-8 ovarian; 102% in the assay on OVCAR-5 ovarian; 108% with OVCAR-4 ovarian; 103% with SK-OV-3 ovarian. Also, the growth in the assay on IGROV1 ovarian was 87.7%; in the assay with OVCAR-3 ovarian it was 116%; in the assay with HS 578T breast, 113%; in the assay with NCI/ADR-RES ovarian, 109%; in the assay with T-47D breast it was 102%; in the assay with BT-549 breast, 95.2%. In addition, the growth is 95.6% in the assay with MDA-MB-435 melanoma; 108% with SW-620 colon; 109% in the assay with MCF7 breast; 112% in the assay on HCT-116 colon; 120% with HCC-2998 colon; 120% with KM12 colon.
For the molecule `CCSc1nnc(NC(=O)Cc2ccc(Cl)cc2)s1`, the growth in the assay on SR leukemia was 103%; in the assay on RPMI-8226 leukemia, 116%; with OVCAR-8 ovarian it was 113%; in the assay on OVCAR-5 ovarian, 97.1%; with OVCAR-4 ovarian, 107%; in the assay with SK-OV-3 ovarian, 106%. Also, the growth is -24.9% (active) with IGROV1 ovarian; 106% with OVCAR-3 ovarian; 110% in the assay on HS 578T breast; 104% with NCI/ADR-RES ovarian; 96.2% with T-47D breast; 109% in the assay on BT-549 breast. The growth in the assay with MDA-MB-435 melanoma is 98.9%; with SW-620 colon, 109%; in the assay with MCF7 breast it was 101%; with HCT-116 colon it was 105%; in the assay with HCC-2998 colon, 84.9%; with KM12 colon it was 96.9%.
For the molecule `Cc1cnc(NC(=O)C(Cc2ccccc2)NC(=O)c2ccccc2)s1` (configuration not stated), the growth in the assay with SR leukemia was 41%; with RPMI-8226 leukemia, -15.7% (active); in the assay with OVCAR-8 ovarian it was 92.6%; with OVCAR-5 ovarian, 106%; in the assay with OVCAR-4 ovarian, 59.4%; with SK-OV-3 ovarian, 108%. Further, the growth is -19.6% (active) with IGROV1 ovarian; 83.8% in the assay with OVCAR-3 ovarian; 85.8% with HS 578T breast; 65.6% in the assay with NCI/ADR-RES ovarian; 87.3% with T-47D breast; 88.4% in the assay with BT-549 breast. Further, the growth with MDA-MB-435 melanoma is 13.2%; in the assay on SW-620 colon, 80.3%; in the assay on MCF7 breast, 46.2%; in the assay with HCT-116 colon, 49.7%; in the assay on HCC-2998 colon, 73.3%; in the assay with KM12 colon, 60.2%.
Take `COc1cc(-c2csc(NC(=O)c3cc(C(F)(F)F)cc(C(F)(F)F)c3)n2)cc(OC)c1OC`: the growth in the assay with SR leukemia was 40.4%; in the assay on RPMI-8226 leukemia, 14.1%; with OVCAR-8 ovarian it was 25.5%; with OVCAR-5 ovarian, 60.1%; with OVCAR-4 ovarian, 23.4%; in the assay on SK-OV-3 ovarian it was 35.4%. Further, the growth with IGROV1 ovarian is 46%; in the assay with OVCAR-3 ovarian it was 10.6%; with HS 578T breast it was 35.1%; with NCI/ADR-RES ovarian it was 16.2%; in the assay with T-47D breast it was -15.9% (active); with BT-549 breast, 18.7%. Besides, the growth in the assay with MDA-MB-435 melanoma is 28.6%; in the assay on SW-620 colon, 44%; with MCF7 breast, 18.4%; in the assay on HCT-116 colon it was 14.4%; in the assay on HCC-2998 colon it was 31%; with KM12 colon, 22.1%.
For `CCOP(=O)(CCN1CCN(CCCCCOc2cc3c(cc2OC)C(=O)N2CCC[C@H]2C=N3)CC1)OCC`, the growth with SR leukemia is 28.7%; in the assay on RPMI-8226 leukemia, -10.5% (active); in the assay on OVCAR-8 ovarian it was 83.4%; in the assay with OVCAR-5 ovarian, 106%; in the assay with OVCAR-4 ovarian, 87.8%; in the assay with SK-OV-3 ovarian it was 118%. Further, the growth with IGROV1 ovarian was -26% (active); in the assay on OVCAR-3 ovarian, 119%; with HS 578T breast, 84.5%; in the assay with NCI/ADR-RES ovarian, 88.5%; with T-47D breast, 46%; in the assay with BT-549 breast it was 52.5%. For the same molecule, the growth in the assay on MDA-MB-435 melanoma is 93.7%; in the assay on SW-620 colon it was 63.5%; in the assay with MCF7 breast, 35.9%; in the assay on HCT-116 colon it was 80.1%; in the assay with HCC-2998 colon, 80.8%; in the assay with KM12 colon, 111%.
With `COc1cc(-c2csc(NC(=O)Nc3ccc(Cl)cc3Cl)n2)cc(OC)c1OC`, the growth with SR leukemia is 23.1%; in the assay with RPMI-8226 leukemia it was 30%; with OVCAR-8 ovarian, 45.4%; in the assay with OVCAR-5 ovarian, 75.8%; in the assay on OVCAR-4 ovarian, 55.5%; in the assay on SK-OV-3 ovarian, 55.5%. Further, the growth in the assay with IGROV1 ovarian was 51.7%; in the assay with OVCAR-3 ovarian, 20.5%; with HS 578T breast it was 34.5%; in the assay with NCI/ADR-RES ovarian it was 9.75% (active); with T-47D breast it was 26.6%; with BT-549 breast, 38.3%. The growth was -7.76% (active) with MDA-MB-435 melanoma; 28.8% in the assay on SW-620 colon; 11.8% in the assay on MCF7 breast; 19.3% in the assay with HCT-116 colon; 60.1% with HCC-2998 colon; 24.6% with KM12 colon.
With `O=P([O-])(O)OP(=O)([O-])O.[NH-][C@H]1CCCC[C@@H]1[NH-].[OH-].[OH-].[Pt+4]`, the growth with SR leukemia was 91.3%; with RPMI-8226 leukemia it was 97.8%; in the assay on OVCAR-8 ovarian it was 101%; in the assay with OVCAR-5 ovarian it was 95.2%; in the assay with OVCAR-4 ovarian it was 109%; in the assay with SK-OV-3 ovarian it was 106%. Moreover, the growth was 108% in the assay with IGROV1 ovarian; 111% with OVCAR-3 ovarian; 109% with HS 578T breast; 103% in the assay on NCI/ADR-RES ovarian; 114% in the assay with T-47D breast; 117% with BT-549 breast. In addition, the growth in the assay with MDA-MB-435 melanoma was 99.3%; with SW-620 colon, 105%; in the assay on MCF7 breast, 96.7%; in the assay with HCT-116 colon, 101%; with HCC-2998 colon, 98.8%; in the assay on KM12 colon it was 104%.
